High-throughput results as filed in PubChem.
Shiga toxin inh: A qHTS for Small Molecule Inhibitors of Shiga Toxin; Vero cells, Shiga toxin protein synthesis inhibition reporter; inhibition, % at 38.7 µM; 9.2% of 290,000 active; AID 2315, 2010; in the data active = inhibition mostly above about 28%, no sharp cut-off; inactive = mostly below about 43%
CHX counter: Cycloheximide Counterscreen for Small Molecule Inhibitors of Shiga Toxin | cell reporter, cycloheximide protein synthesis inhibition counterscreen | max response, % | 12% of 300,000 active; in the data active = max response mostly above about 13%, no sharp cut-off; inactive = mostly below about 14%; also: read at 38.3 µM for the half of the compounds with a filed dose
AMA1 RON2 block: qHTS for Inhibitors of AMA1-RON; Towards Development of Antimalarial Drug Lead: Primary Screen. AlphaScreen AMA1-biotinylated RON2 peptide binding. Plasmodium falciparum AMA1 (3D7) - RON2 peptide interaction. 0.2% of 360,000 active. Potency, µM (highest dose often 58.2 µM), actives largely listed as inhibitors; also: nearly all actives have a fitted effect of over 45% in size
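AMA1 (3D7) with his tag at 25 nM final met compounds first, then biotinylated RON2 peptide at 25 nM; detection used donor plus acceptor beads, 10 µg/mL apiece, read by AlphaScreen after 30 min at room temperature.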
Pf growth 48h: Primary qHTS for delayed death inhibitors of the malarial parasite plastid, 48 hour incubation. P. falciparum luciferase growth in erythrocytes, 48 h. Potency, µM (titrated, usually from 28.7 µM), actives largely listed as inhibitors. 5.9% of 310,000 active. AID 504832, 2011
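Compounds are pin-transferred into medium, infected erythrocytes (2% hematocrit, 0.1% parasitemia final) are added, and plates sit one parasite generation at 37 C in 5% CO2. Detection reagent is then added and luminescence measured.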
HCV inh: qHTS Assay for Inhibitors of Hepatitis C Virus (HCV). Huh7.5.1 HCVcc-Cre infection, luciferase reporter, 44 h. Potency, µM (titrated, usually from 41.8 µM), usual class: inhibitors. 3.4% of 340,000 active
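Luciferase read-out (15 sec integration) after a 15 min room-temperature substrate step quantifies HCVcc-Cre infection. Cells, 1,000 per well, had compound added 4 h post-plating, then virus at ~0.5 moi, and were cultured 44 h.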
Pf growth 96h: Primary qHTS for delayed death inhibitors of the malarial parasite plastid, 96 hour incubation; P. falciparum luciferase reporter growth, 96 h; Potency, µM (doses to about 28.7 µM), most hits filed as inhibitors; 6.9% of 320,000 active; AID 504834, 2011
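Cell-based qHTS: luciferase-tagged P. falciparum in erythrocytes (2% hematocrit, 0.05% parasitemia final) incubated with compounds for 96 hours, 37 C, 5% CO2; luciferase detection reagent then added and luminescence measured.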
Large screens that a line does not name were inactive; ! = not active in a repeat. Only some compounds are listed: those with a hit (about 21% of all), similar ones and a draw of the others. Unless noted, calls follow the shape of the dose curve; as a rule, active = well fitted curve in the direction sought with a large enough effect; inconclusive = small, poorly fitted or top-dose-only effect, or another doubt; inactive = no such curve, though single readings can be large; an effect the other way counts as inactive or inconclusive.

Cc1ccc(C(NC(=O)C(C)C)c2cc([N+](=O)[O-])c3cccnc3c2O)cc1 (stereo unspecified)	HCV inh 13µM
Cc1ccc(N(C(=O)c2ccc(S(=O)(=O)N3CCOCC3)cc2)C2C=CS(=O)(=O)C2)cc1 (stereo unspecified)	Pf growth 96h 8.28µM
O=C(COc1ccc2ccc(=O)oc2c1)N1CCN(C(=O)C2COc3ccccc3O2)CC1 (stereo unspecified)	Pf growth 48h inconclusive, HCV inh inconclusive, Pf growth 96h inconclusive
S=C(NCc1ccco1)NCC(c1ccco1)N1CCCCC1 (stereo unspecified)	Pf growth 96h inconclusive
Cc1csc(-c2ccc3cc(Cl)cc(Cl)c3n2)n1	none (no result: Shiga toxin inh, CHX counter, Pf growth 48h, HCV inh, Pf growth 96h)
COc1ccc(CC(=O)N/N=C(\C)c2cccc(NC(=O)C3CC3)c2)cc1	Pf growth 96h inconclusive
CCc1nc2ccc(C(=O)NCCc3ccccn3)cn2c1N(CCC(C)C)CCN(C)C	none (no result: Shiga toxin inh, CHX counter, Pf growth 48h, HCV inh, Pf growth 96h)
Cc1ccc(SCC(=O)Nc2ccc(N3CCN(c4ccccc4)CC3)c(F)c2)cc1	none
COC(=O)c1ccc(COC(=O)Cc2n[nH]c(=O)c3ccccc23)cc1	CHX counter 27
CC(C)C(=NO)c1ccccc1	none (no result: Shiga toxin inh, CHX counter, Pf growth 48h, Pf growth 96h)
COC(=O)c1cc(OC)c(OC)cc1NC(=O)c1ccc(C)o1	HCV inh inconclusive, Pf growth 96h 5.2µM (no result: Pf growth 48h)
CCOCCCNCc1cccc(OCc2ccc(F)cc2)c1	Pf growth 48h inconclusive, HCV inh inconclusive, Pf growth 96h 12µM
COCCCN(C(=O)c1ccccc1)c1nc(-c2ccc(OC)cc2)cs1	Pf growth 48h inconclusive, HCV inh 13µM, Pf growth 96h inconclusive
CCc1ccc(CN(C)C(=O)c2cc(S(=O)(=O)N3CCOCC3)ccc2N2CCCC2)cc1	Pf growth 48h 12µM, Pf growth 96h inconclusive (no result: Shiga toxin inh, CHX counter)
Cc1ccccc1C1c2[nH]c3ccccc3c2C[C@H]2C(=O)N(C3CC3)CC(=O)N12 (stereo partly specified)	Pf growth 48h 12µM, Pf growth 96h 3.7µM
CC(=O)c1ccc(OCC(O)CN2CCN(Cc3ccc4c(c3)OCO4)CC2)cc1 (stereo unspecified)	HCV inh inconclusive, Pf growth 96h 4.1µM!
Cc1ccc(-c2nc(C#N)c(N3CCCCC3)o2)cc1	AMA1 RON2 block inconclusive, HCV inh inconclusive (no result: Pf growth 48h)
COc1cccc(CNC(=O)[C@@H]2CCCN2C(=O)[C@@H]2CCCN2)c1	none (no result: Shiga toxin inh, CHX counter, Pf growth 48h, HCV inh, Pf growth 96h)
Cc1cccn2c(=O)c3cc(C(N)=S)c(=N)n(CCCOC(C)C)c3nc12	HCV inh 11µM, Pf growth 96h inconclusive (no result: Pf growth 48h)
Cc1cc(C)c2nc(Nc3nc(CSc4nc5ccccc5[nH]4)cc(=O)[nH]3)nc(C)c2c1	HCV inh inconclusive (no result: Shiga toxin inh, CHX counter, Pf growth 48h, Pf growth 96h)
Cc1cc(C)c(C(=O)CN2C(=O)NC3(CCCCCC3)C2=O)cc1C	Shiga toxin inh 41, CHX counter 53, AMA1 RON2 block inconclusive
CCN(CC)c1ccc(/C=N/Nc2nc(C)cc(=O)[nH]2)c(O)c1	Pf growth 48h 1.9µM, HCV inh 4µM, Pf growth 96h 1.9µM
COc1ccc(C(=O)O/N=C(/c2ccccc2)c2ccncc2)cc1OC	none
CCCCC(=O)N1CCN(c2nc3ccc(Cl)cc3s2)CC1	Shiga toxin inh 43, CHX counter 45, HCV inh 7.9µM
COc1cc(OCc2ccccc2)c(CC(=O)O)c([N+](=O)[O-])c1	none (no result: Shiga toxin inh, CHX counter, Pf growth 48h, HCV inh, Pf growth 96h)
C(=C\c1ccco1)/c1ccc2ccccc2n1	Shiga toxin inh 52, CHX counter 38
Cn1c(=O)c2c(SCC(=O)N3CCCC3)nc(CC(C)(C)C)nc2n(C)c1=O	Pf growth 96h 13.1µM
Cc1ccc(NC(=O)c2ccncc2)cc1[N+](=O)[O-]	CHX counter 18.5
COc1ccc(NC(=O)c2ccc(NC(=O)c3ccco3)cc2)c(OC)c1	Pf growth 48h inconclusive, HCV inh inconclusive
CCC(=O)Nc1ccc(F)c(Cl)c1	none
Cc1ccsc1/C=N/NC(=O)Cc1ccc([N+](=O)[O-])cc1	none (no result: Shiga toxin inh, CHX counter, Pf growth 48h, Pf growth 96h)
COC(=O)c1ccc(/C=C/c2c(-c3ccsc3)sc3ccccc23)cc1	Pf growth 48h inconclusive, HCV inh 10µM, Pf growth 96h inconclusive
COc1ccc(C2=NS(=O)(=O)N(C)C(C(=O)Nc3ccc(C(C)=O)cc3)=C2)cc1OC	HCV inh 11µM
